Experimental data taken from PubChem BioAssay (Tox21).
Inconclusive results are not listed. Activity calls are given as the source filed them. Unless noted, the call rests on the fitted dose curve; in most records, active means well fitted curve in the direction sought with a large enough effect in the repeat runs; inconclusive means weak or mixed curves; inactive means no such curve, though single readings can be large; an effect the other way counts as inactive or inconclusive.

Columns and labels:
[1] = qHTS assay to identify aromatase inhibitors - cell viability counter screen (AID 743084);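 further: cells stimulated with testosterone during compound exposure; nearly all actives have a fitted effect of over 55% in size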; further: potency means the concentration at half of the fitted maximal effect
[2] = biological target: Aryl hydrocarbon receptor (Homo sapiens) (UniProt P35869); assay: qHTS assay to identify small molecule that activate the aryl hydrocarbon receptor (AhR) signaling pathway (AID 743085); further: nearly all actives have a fitted effect of over 15% in size; further: potency means the concentration at half of the fitted maximal effect;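 on activation: HG2L7.5c1 human HepG2 liver cells with stably integrated DRE-driven firefly reporter; series mostly up to about 70 µM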
Sequence of Aryl hydrocarbon receptor (Homo sapiens) (P35869 whole entry, looked up): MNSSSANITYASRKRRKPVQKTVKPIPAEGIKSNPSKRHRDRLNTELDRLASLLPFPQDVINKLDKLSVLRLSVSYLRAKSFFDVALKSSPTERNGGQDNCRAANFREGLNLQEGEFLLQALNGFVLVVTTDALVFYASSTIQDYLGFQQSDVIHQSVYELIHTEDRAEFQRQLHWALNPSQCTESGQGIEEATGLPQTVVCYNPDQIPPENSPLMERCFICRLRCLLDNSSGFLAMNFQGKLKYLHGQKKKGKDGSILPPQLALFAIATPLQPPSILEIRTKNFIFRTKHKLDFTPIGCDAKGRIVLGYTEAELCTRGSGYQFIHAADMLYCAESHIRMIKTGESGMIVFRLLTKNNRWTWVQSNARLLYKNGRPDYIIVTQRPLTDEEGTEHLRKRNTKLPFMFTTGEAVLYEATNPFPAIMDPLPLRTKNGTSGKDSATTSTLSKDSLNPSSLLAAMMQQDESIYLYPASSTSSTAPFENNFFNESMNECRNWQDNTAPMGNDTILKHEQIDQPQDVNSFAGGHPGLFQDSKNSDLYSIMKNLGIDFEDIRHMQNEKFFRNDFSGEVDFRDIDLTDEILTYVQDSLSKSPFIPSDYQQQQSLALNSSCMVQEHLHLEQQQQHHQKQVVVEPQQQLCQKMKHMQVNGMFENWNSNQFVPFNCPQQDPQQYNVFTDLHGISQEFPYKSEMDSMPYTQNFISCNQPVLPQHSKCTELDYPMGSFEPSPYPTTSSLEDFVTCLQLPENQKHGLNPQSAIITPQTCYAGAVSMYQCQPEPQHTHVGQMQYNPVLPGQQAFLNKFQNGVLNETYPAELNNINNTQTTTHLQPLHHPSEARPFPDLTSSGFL
In short: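 Cell line HG2L7.5c1 (human hepatoma, 20× DRE-luc). Plated, 5 h 37C, compound/DMSO added, 24 h 37C. CellTiter-Fluor 30 min 37C → fluorescence; then ONE-Glo 30 min RT → luminescence.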

[3] = biological target: Peroxisome proliferator-activated receptor gamma (Homo sapiens) (UniProt P37231); assay: qHTS assay to identify small molecule agonists of the peroxisome proliferator-activated receptor gamma (PPARg) signaling pathway (AID 743094; active means well fitted activation curve with a large enough effect in the signal ratio in the repeat runs, not every such curve was filed as active; the % refers to the signal ratio)
Sequence of Peroxisome proliferator-activated receptor gamma (Homo sapiens) (P37231 whole entry, looked up): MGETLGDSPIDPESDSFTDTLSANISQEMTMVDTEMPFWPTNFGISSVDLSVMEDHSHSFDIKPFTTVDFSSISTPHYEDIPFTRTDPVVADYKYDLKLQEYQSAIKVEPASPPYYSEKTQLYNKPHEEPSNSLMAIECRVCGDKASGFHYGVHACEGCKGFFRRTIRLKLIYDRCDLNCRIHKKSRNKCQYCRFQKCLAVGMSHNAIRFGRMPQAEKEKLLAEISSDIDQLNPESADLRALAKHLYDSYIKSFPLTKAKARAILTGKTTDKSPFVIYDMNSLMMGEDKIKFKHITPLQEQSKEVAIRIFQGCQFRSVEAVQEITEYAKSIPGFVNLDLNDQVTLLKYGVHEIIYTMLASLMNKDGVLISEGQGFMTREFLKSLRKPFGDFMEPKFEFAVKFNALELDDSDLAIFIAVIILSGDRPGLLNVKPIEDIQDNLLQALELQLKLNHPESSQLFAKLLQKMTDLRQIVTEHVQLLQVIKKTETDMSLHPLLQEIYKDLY
In short: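 Stably transfected HEK293H cells (GeneBLAzer PPARg UAS-bla) were incubated with test substances for 17 h at 37C after a 5 h pre-incubation; beta-lactamase activity was then detected by FRET substrate fluorescence.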

[4] = qHTS assay to identify small molecule antagonists of the peroxisome proliferator-activated receptor gamma (PPARg) signaling pathway - cell viability counter screen (AID 743194); conditions: Potency: co-treated with 50 nM rosiglitazone unless noted; further: nearly all actives have a fitted effect of over 55% in size; further: potency means the concentration at half of the fitted maximal effect
In short: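 Cytotoxicity counter screen in PPARg-bla HEK293H cells, same wells as reporter assay. Compounds plus 50 nM rosiglitazone (final) for 17 h at 37 C, then viability read by CellTiter-Glo luminescence.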

[5] = qHTS assay for small molecule agonists of the antioxidant response element (ARE) signaling pathway (AID 743202; active means well fitted activation curve with a large enough effect in the signal ratio in the repeat runs, not every such curve was filed as active; the % refers to the signal ratio)
In short: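 ARE-bla HepG2 cells (beta-lactamase reporter under the antioxidant response element), plated 5 hours, then exposed to compounds 16 hours at 37 C. LiveBLAzer B/G FRET substrate added for 2 hours at room temperature; fluorescence intensity read.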

[6] = qHTS assay for small molecule agonists of the antioxidant response element (ARE) signaling pathway - cell viability counter screen (AID 743203; calls by dose curve; further: nearly all actives have a fitted effect of over 55% in size; further: potency means the concentration at half of the fitted maximal effect)
In short: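 Cells (ARE-bla HepG2, 2,000/well) receive DMSO-dissolved compounds after a 5 hrs rest. Plates incubate 16 hrs at 37C/5% CO2. CellTiter-Glo luminescence is then recorded after 30 min at room temperature.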

[7] = qHTS assay for small molecule activators of the heat shock response signaling pathway - cell viability counter screen (AID 743209); further: nearly all actives have a fitted effect of over 50% in size; further: potency means the concentration at half of the fitted maximal effect
In short: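 Quantitative HTS format, Tox21 10K library. HeLa cells carrying an HSE-driven beta-lactamase reporter were treated 5 h at 37 C, then assessed for viability by CellTiter-Glo luminescence.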

[8] = biological target: Peroxisome proliferator-activated receptor delta (Homo sapiens) (UniProt Q03181); assay: qHTS assay to identify small molecule antagonists of the peroxisome proliferator-activated receptor delta (PPARd) signaling pathway (AID 743215; active means well fitted inhibition curve with a large enough effect in the signal ratio in the repeat runs, not every such curve was filed as active; the % refers to the signal ratio;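 further: cells stimulated with agonist L165041 at 300 nM final during compound exposure; series mostly up to about 62 µM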)
Sequence of Peroxisome proliferator-activated receptor delta (Homo sapiens) (Q03181 whole entry, looked up): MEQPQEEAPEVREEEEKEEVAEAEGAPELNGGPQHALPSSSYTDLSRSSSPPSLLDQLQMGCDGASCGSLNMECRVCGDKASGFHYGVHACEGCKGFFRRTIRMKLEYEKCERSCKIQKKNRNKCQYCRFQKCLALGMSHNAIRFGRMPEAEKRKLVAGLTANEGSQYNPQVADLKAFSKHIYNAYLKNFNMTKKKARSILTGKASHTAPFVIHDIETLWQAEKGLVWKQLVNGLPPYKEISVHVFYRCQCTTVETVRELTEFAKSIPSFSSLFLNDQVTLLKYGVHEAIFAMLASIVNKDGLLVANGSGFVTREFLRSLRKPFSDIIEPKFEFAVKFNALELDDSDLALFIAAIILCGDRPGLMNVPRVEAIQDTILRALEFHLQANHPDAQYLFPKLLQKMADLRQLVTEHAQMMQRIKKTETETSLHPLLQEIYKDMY
In short: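 Antagonist-mode beta-lactamase reporter screen: HEK293H cells with UAS-bla under PPARd control, stimulated by 300 nM L165041 (final) alongside test compound for 17 h at 37 C, then FRET fluorescence after 2 h substrate incubation.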

[9] = biological target: Bile acid receptor (Homo sapiens) (UniProt Q96RI1); assay: qHTS assay to identify small molecule agonists of the farnesoid-X-receptor (FXR) signaling pathway (AID 743220; active means well fitted activation curve with a large enough effect in the signal ratio in the repeat runs, not every such curve was filed as active; the % refers to the signal ratio)
Sequence of Bile acid receptor (Homo sapiens) (Q96RI1 whole entry, looked up): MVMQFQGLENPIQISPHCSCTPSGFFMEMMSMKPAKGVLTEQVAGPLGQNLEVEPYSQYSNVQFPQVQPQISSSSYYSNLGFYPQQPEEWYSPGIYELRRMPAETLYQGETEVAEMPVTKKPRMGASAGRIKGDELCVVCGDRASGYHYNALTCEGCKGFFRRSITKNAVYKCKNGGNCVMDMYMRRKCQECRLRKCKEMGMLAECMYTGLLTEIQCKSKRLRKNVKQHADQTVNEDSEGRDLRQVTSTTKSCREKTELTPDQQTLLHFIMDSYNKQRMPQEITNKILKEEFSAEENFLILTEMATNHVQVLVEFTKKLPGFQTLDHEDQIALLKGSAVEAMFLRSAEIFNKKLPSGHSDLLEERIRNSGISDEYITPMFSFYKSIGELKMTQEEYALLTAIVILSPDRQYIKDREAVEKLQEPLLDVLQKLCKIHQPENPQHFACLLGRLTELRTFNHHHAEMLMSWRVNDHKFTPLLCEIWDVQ
In short: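 Beta-lactamase reporter under UAS control in GeneBLAzer FXR HEK 293T cells (5000/well) measured with LiveBLAzer FRET substrate after 2 h at room temperature. Compound exposure lasted 16 h at 37C.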

[10] = qHTS assay to identify small molecule antagonists of the farnesoid-X-receptor (FXR) signaling pathway - cell viability counter screen (AID 743221; active means well fitted cell-killing curve with a large enough effect in the repeat runs, not every such curve was filed as active; further: nearly all actives have a fitted effect of over 50% in size; further: potency means the concentration at half of the fitted maximal effect)
In short: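 Luminescence from CellTiter-Glo measures cytotoxicity in GeneBLAzer FXR-UAS-bla HEK 293T cells. Cells were exposed to compounds with 50 uM chenodeoxycholic acid (final) for 16 h at 37 C, in wells also used for the reporter readout.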

[11] = qHTS assay to identify small molecule that activate the aryl hydrocarbon receptor (AhR) signaling pathway - cell viability counter screen (AID 743086); further: nearly all actives have a fitted effect of over 45% in size; further: potency means the concentration at half of the fitted maximal effect
In short: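 HepG2-AhR-luc (HG2L7.5c1) cells, 4000/well, treated 24 h at 37 C with compound; viability measured as CellTiter-Fluor fluorescence after 30 min in the same wells as the luciferase read.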

[12] = qHTS assay to identify small molecule agonists of the peroxisome proliferator-activated receptor delta (PPARd) signaling pathway - cell viability counter screen (AID 743211); further: nearly all actives have a fitted effect of over 55% in size; further: potency means the concentration at half of the fitted maximal effect
In short: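 HEK293H PPARd-bla, 3000 cells/well; 5 h preincubation 37C/5% CO2; cpd in DMSO, 17 h 37C; B/G FRET substrate 2 h RT; CellTiter-Glo 30 min RT, luminescence.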

[13] = qHTS assay to identify small molecule antagonists of the peroxisome proliferator-activated receptor delta (PPARd) signaling pathway - cell viability counter screen (AID 743213); further: nearly all actives have a fitted effect of over 50% in size; further: potency means the concentration at half of the fitted maximal effect
In short: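 HEK293H PPARd UAS-bla cells, 5 h pre-incubation, compound + L165041 300 nM final, 17 h 37 C; B/G FRET substrate 2 h RT; then CellTiter-Glo 30 min RT, luminescence.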

[14] = qHTS assay to identify small molecule agonists of the farnesoid-X-receptor (FXR) signaling pathway - cell viability counter screen (AID 743218); further: nearly all actives have a fitted effect of over 45% in size; further: potency means the concentration at half of the fitted maximal effect
In short: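 In GeneBLAzer FXR-UAS-bla HEK 293T cells, compounds act for 16 h at 37 C. Cell viability is then scored in the reporter wells by CellTiter-Glo, 30 min at RT, luminescence.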

[15] = biological target: Vitamin D3 receptor (Homo sapiens) (UniProt P11473); assay: qHTS assay to identify small molecule agonists of the vitamin D receptor (VDR) signaling pathway (AID 743222; calls by dose curve)
Sequence of Vitamin D3 receptor (Homo sapiens) (P11473 whole entry, looked up): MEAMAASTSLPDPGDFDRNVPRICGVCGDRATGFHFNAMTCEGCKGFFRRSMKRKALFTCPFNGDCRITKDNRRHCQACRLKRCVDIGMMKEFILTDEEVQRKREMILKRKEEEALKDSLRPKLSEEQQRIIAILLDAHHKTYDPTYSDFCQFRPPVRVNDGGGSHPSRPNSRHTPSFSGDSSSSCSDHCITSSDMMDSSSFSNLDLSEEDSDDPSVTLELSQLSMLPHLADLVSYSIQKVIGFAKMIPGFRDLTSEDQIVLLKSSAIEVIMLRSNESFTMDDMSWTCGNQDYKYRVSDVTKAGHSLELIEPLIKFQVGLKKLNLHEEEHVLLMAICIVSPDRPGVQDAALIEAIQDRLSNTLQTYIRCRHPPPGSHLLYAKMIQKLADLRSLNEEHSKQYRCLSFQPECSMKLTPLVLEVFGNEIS
In short: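 Agonist activity measured in VDR-bla reporter cells. Exposure 16 h, 37C, 5% CO2; detection by B/G FRET substrate, 2 h RT.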

[16] = biological target: Peroxisome proliferator-activated receptor gamma (Homo sapiens) (UniProt P37231); assay: qHTS assay to identify small molecule antagonists of the peroxisome proliferator-activated receptor gamma (PPARg) signaling pathway (AID 743191; calls by dose curve; further: series mostly up to about 63 µM; nearly all actives have a fitted effect of over 30% in size)
In short: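 GeneBLAzer PPARg UAS-bla HEK293H cells, 5 h post-plating, exposed to compounds 17 h at 37C. LiveBLAzer B/G FRET substrate added for 1 h at room temperature; beta-lactamase reporter read by fluorescence intensity.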

[17] = qHTS assay for small molecule activators of the heat shock response signaling pathway (AID 743210; active means well fitted activation curve with a large enough effect in the signal ratio in the repeat runs, with a control signal flat, not every such curve was filed as active; the % refers to the signal ratio; further: series mostly up to about 63 µM)
In short: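 HSE-bla HeLa cells (beta-lactamase reporter under heat shock response elements), plated overnight, then exposed to compounds 5 h at 37 C; LiveBLAzer B/G FRET substrate added, 2.5 h at room temperature, fluorescence intensity read.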

[18] = biological target: Vitamin D3 receptor (Homo sapiens) (UniProt P11473); assay: qHTS assay to identify small molecule antagonists of the vitamin D receptor (VDR) signaling pathway (AID 743223; active means well fitted inhibition curve with a large enough effect in the signal ratio in the repeat runs, not every such curve was filed as active; the % refers to the signal ratio)
In short: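 Antagonist mode uses 1alpha,25-dihydroxyvitamin D3 at 3 nM final as stimulus. VDR-bla cells receive compounds in DMSO, incubate 16 h at 37C, then a beta-lactamase FRET substrate for 2 h at room temperature before fluorescence measurement.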

[19] = biological target: Bile acid receptor (Homo sapiens) (UniProt Q96RI1); assay: qHTS assay to identify small molecule antagonists of the farnesoid-X-receptor (FXR) signaling pathway (AID 743217; active means well fitted inhibition curve with a large enough effect in the signal ratio in the repeat runs, not every such curve was filed as active; the % refers to the signal ratio)
In short: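 Beta-lactamase reporter under UAS control in HEK 293T cells; compound exposure 16 h at 37 °C in the presence of chenodeoxycholic acid (50 uM final); signal from B/G FRET substrate after 2 h at room temperature.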

[20] = biological target: Peroxisome proliferator-activated receptor delta (Homo sapiens) (UniProt Q03181); assay: qHTS assay to identify small molecule agonists of the peroxisome proliferator-activated receptor delta (PPARd) signaling pathway (AID 743212; calls by dose curve)
In short: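 GeneBLAzer UAS-bla HEK293H cells carrying a PPARδ construct were exposed to compounds at 37 °C. Beta-lactamase activity was read by FRET fluorescence after 2 h at room temperature with LiveBLAzer B/G substrate.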

Measured: Potency

CN1CCc2cc(Cl)c(O)cc2[C@H]2c3ccccc3CC[C@@H]21
inactive: [1] | [2] | [3] | [4] | [5] | [6] | [7] | [8] | [9] | [10]

C=C(C)C(=O)[O][Sn]([CH2]CCC)([CH2]CCC)[CH2]CCC
inactive: [2] | [15]
active: [1] 2730 nM | [11] 2730 nM | [4] 549 nM | [6] 433 nM | [7] 1100 nM | [12] 871 nM | [13] 1550 nM | [14] 616 nM | [10] 977 nM

c1ccc2nc(N3CCNCC3)ccc2c1
inactive: [1] | [2] | [3] | [16] | [4] | [7] | [17] | [18]

O.O.O.O.O.O.O.O=S(=O)([O-])[O-].[Co+2]
inactive: [1] | [2] | [11] | [6] | [7] | [13] | [10]

O=C(NC(=O)c1c(F)cccc1F)Nc1ccc(Oc2ccc(C(F)(F)F)cc2Cl)cc1F
inactive: [1] | [2] | [11] | [4] | [6] | [7] | [8] | [19] | [9] | [10]

CCCCCON=O
not listed: [9] | [11] | [19] | [20]
inactive: all other assays above

CN(C)c1ccc(N)cc1
active: [1] 66900 nM | [2] 18900 nM
inactive: [3] | [4] | [6] | [7] | [17] | [20] | [14] | [10] | [15]
